Measured values published in ChEMBL document CHEMBL3988442, “University of Dundee, Small-Polar-MMV Screening Library” (2021).
For some of these results: Measured potencies and affinities stand elsewhere.

Columns and labels:
Design in all cases: scale not given: direction of the effect not stated beside the values
[1] = target: Protein translocase subunit SecA (Escherichia coli (strain K12)) (UniProt P10408); test: Assay to Identify E. coli SecA ATPase Inhibitors; type: functional; conditions: 30 µM
Chain of Protein translocase subunit SecA (Escherichia coli (strain K12)) (P10408 whole entry): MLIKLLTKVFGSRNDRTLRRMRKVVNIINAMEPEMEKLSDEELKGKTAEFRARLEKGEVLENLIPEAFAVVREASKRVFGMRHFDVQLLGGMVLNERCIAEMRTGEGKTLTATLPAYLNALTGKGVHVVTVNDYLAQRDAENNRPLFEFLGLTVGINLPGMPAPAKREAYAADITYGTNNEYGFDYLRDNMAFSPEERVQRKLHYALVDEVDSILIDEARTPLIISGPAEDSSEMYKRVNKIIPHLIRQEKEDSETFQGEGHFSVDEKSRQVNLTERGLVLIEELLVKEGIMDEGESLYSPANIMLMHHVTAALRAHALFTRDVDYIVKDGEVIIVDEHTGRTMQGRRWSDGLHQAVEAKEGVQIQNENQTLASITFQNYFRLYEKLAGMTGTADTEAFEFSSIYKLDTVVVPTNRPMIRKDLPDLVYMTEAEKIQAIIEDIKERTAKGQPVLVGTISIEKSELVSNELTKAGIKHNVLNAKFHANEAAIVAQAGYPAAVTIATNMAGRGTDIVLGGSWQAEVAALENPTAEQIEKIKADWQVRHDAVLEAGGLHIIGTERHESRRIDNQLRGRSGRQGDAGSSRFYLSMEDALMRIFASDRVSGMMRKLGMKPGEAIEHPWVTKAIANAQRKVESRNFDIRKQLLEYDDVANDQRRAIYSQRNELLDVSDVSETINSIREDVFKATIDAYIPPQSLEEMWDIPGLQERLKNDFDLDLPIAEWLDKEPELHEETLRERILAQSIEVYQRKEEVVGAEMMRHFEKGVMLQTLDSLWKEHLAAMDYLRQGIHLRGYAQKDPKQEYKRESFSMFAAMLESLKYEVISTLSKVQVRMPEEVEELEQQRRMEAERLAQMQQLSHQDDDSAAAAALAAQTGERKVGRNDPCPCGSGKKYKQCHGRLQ

[2] = target: T1, Ubiquitin-activating enzyme e1, putative (Leishmania donovani (strain BPK282A1)) (UniProt E9BSI1); test: Leishmania donovani Ubiquitin Activating Enzyme (LdE1); type: functional; conditions: 30 µM
T1 sequence (whole entry): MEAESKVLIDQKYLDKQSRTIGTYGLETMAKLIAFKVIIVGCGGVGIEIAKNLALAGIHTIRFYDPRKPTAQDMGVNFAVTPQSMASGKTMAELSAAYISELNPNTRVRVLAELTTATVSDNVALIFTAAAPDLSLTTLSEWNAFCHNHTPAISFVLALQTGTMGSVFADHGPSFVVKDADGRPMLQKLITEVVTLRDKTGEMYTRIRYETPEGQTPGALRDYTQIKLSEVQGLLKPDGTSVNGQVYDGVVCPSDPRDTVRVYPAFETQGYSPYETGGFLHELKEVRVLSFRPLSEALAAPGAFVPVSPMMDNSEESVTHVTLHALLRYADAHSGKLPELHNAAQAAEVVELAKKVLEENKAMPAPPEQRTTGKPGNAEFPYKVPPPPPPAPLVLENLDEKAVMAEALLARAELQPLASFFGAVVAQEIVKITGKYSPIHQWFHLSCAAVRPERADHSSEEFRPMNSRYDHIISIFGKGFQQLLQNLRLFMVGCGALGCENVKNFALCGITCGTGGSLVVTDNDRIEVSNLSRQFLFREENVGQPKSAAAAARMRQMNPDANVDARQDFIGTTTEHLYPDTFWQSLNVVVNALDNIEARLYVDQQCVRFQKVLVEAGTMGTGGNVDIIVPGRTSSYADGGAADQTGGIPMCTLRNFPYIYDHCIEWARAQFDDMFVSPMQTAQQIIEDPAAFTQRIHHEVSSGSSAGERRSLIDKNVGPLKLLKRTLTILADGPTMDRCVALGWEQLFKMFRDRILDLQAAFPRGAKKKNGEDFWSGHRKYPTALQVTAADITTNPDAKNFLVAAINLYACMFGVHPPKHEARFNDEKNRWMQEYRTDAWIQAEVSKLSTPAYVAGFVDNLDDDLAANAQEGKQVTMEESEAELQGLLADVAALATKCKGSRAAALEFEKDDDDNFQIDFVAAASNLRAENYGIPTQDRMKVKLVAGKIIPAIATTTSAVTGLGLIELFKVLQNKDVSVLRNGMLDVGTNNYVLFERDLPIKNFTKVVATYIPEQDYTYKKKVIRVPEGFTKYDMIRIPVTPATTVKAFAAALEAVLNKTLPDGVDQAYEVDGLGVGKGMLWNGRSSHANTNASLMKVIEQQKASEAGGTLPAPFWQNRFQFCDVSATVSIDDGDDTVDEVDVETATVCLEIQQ

[3] = target: AMP-activated protein kinase, AMPK (Homo sapiens) (UniProt P54646+O43741+P54619+Q9UGJ0+Q9Y478+Q13131+Q9UGI9); test: AMP-dependent Kinase enzyme assay. An in vitro enzyme assay that detects ADP turnover that is directly proportional to AMPK activity. This uses naive AMPK that is activated during the assay with MK-8722; type: functional; conditions: 30 µM
[4] = target: Sialic acid-binding Ig-like lectin 9 (Homo sapiens) (UniProt Q9Y336); test: Hs-Siglec9 ALPHAscreen SOP 20170721; conditions: 10 µM
Chain of Sialic acid-binding Ig-like lectin 9 (Homo sapiens) (Q9Y336 whole entry): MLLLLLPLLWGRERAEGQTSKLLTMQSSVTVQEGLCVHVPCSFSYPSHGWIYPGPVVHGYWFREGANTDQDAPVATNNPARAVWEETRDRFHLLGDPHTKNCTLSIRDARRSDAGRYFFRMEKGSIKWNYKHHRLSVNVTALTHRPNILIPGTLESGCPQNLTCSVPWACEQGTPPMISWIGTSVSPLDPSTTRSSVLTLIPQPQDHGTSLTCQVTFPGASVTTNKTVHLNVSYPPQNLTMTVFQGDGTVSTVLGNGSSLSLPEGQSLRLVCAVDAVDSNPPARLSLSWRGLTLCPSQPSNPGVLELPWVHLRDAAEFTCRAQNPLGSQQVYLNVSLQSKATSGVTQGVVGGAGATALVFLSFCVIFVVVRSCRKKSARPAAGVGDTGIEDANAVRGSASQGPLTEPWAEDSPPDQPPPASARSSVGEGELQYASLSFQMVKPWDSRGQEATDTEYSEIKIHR

Trypanosoma cruzi = test: Trypanosoma cruzi phosphomannomutase and mannose-1-phosphate guanylyltransferase assay; type: functional; conditions: 10 µM
[5] = target: T2, Arginase-2, mitochondrial (Homo sapiens) (UniProt P78540); test: in vitro enzyme assay to detect the production of urea directly proportional to the activity of Arginase II; type: functional; conditions: 33.3 µM; further: in the data most compounds retested in dose-response had high values
T2 sequence (whole entry): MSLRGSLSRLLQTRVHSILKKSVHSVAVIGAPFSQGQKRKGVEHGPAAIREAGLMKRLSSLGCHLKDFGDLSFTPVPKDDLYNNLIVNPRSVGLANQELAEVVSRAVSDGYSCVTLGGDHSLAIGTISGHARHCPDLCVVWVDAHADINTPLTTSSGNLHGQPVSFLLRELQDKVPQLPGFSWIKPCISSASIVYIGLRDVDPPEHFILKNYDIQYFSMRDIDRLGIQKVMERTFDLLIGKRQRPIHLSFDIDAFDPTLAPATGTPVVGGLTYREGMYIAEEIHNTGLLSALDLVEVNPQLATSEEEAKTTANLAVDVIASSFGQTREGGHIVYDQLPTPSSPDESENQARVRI

[6] = target: T3, Proteasome subunit beta (Trypanosoma cruzi) (UniProt O96673); test: Trypanosoma cruzi proteasome chymotrypsin-like activity (TcProtChymo) assay.; further: in the data most compounds retested in dose-response had high values; type: functional; conditions: 9.37 µM
T3 sequence (whole entry): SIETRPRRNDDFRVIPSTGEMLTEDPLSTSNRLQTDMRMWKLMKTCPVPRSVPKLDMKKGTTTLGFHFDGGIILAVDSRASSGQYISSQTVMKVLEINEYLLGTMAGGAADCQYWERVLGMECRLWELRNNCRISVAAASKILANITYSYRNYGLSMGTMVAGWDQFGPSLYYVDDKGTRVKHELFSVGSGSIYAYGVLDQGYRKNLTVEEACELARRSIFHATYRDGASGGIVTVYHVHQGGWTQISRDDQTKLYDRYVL

Homo sapiens = organism: Homo sapiens; test: To identify inhibition of the IFN signalling (Jak-Stat) pathway via expression of an eGFP reporter gene under the control of an IFN-stimulated response element (ISRE) containing MxA promoter.; type: functional; conditions: 30 µM
[7] = target: T4, Tyrosyl-tRNA synthetase, putative (Trypanosoma cruzi (strain CL Brener)) (UniProt Q4DSP6); test: Trypanosoma cruzi tyrosyl tRNA synthetase (TcYRS) _High Tyrosine SOP; type: functional; conditions: 30 µM; further: in the data most compounds retested in dose-response had high values
T4 sequence (whole entry): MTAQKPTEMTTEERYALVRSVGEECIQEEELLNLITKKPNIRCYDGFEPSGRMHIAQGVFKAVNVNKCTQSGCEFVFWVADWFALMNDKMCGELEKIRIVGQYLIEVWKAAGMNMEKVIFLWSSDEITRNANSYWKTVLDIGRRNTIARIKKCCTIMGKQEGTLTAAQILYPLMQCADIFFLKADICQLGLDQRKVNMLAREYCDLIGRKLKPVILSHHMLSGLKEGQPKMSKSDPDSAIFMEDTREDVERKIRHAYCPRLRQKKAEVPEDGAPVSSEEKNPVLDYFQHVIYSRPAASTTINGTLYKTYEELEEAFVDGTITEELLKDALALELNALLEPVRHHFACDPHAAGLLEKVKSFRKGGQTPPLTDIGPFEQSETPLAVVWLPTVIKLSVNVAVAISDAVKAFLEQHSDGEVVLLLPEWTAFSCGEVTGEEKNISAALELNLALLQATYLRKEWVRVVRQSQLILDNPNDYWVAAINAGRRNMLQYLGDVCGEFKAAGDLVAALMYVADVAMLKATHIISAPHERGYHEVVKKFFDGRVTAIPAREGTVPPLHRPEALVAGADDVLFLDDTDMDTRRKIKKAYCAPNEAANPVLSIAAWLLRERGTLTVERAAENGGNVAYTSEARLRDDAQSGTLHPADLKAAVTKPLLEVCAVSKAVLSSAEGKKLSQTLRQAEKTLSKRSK

[8] = target: T4, Tyrosyl-tRNA synthetase, putative (Trypanosoma cruzi (strain CL Brener)); test: Trypanosoma cruzi tyrosyl tRNA synthetase (TcYRS) SOP; type: functional; conditions: 30 µM
[9] = target: Chromo domain-containing protein 1 (Saccharomyces cerevisiae (strain ATCC 204508 / S288c) (Baker's yeast)) (UniProt P32657); test: ScCHD-1 Enzyme Inhibition Assay; type: functional; conditions: 30 µM; further: in the data most compounds retested in dose-response had high values
Chain of Chromo domain-containing protein 1 (Saccharomyces cerevisiae (strain ATCC 204508 / S288c) (Baker's yeast)) (P32657 whole entry, the tested form may be a part): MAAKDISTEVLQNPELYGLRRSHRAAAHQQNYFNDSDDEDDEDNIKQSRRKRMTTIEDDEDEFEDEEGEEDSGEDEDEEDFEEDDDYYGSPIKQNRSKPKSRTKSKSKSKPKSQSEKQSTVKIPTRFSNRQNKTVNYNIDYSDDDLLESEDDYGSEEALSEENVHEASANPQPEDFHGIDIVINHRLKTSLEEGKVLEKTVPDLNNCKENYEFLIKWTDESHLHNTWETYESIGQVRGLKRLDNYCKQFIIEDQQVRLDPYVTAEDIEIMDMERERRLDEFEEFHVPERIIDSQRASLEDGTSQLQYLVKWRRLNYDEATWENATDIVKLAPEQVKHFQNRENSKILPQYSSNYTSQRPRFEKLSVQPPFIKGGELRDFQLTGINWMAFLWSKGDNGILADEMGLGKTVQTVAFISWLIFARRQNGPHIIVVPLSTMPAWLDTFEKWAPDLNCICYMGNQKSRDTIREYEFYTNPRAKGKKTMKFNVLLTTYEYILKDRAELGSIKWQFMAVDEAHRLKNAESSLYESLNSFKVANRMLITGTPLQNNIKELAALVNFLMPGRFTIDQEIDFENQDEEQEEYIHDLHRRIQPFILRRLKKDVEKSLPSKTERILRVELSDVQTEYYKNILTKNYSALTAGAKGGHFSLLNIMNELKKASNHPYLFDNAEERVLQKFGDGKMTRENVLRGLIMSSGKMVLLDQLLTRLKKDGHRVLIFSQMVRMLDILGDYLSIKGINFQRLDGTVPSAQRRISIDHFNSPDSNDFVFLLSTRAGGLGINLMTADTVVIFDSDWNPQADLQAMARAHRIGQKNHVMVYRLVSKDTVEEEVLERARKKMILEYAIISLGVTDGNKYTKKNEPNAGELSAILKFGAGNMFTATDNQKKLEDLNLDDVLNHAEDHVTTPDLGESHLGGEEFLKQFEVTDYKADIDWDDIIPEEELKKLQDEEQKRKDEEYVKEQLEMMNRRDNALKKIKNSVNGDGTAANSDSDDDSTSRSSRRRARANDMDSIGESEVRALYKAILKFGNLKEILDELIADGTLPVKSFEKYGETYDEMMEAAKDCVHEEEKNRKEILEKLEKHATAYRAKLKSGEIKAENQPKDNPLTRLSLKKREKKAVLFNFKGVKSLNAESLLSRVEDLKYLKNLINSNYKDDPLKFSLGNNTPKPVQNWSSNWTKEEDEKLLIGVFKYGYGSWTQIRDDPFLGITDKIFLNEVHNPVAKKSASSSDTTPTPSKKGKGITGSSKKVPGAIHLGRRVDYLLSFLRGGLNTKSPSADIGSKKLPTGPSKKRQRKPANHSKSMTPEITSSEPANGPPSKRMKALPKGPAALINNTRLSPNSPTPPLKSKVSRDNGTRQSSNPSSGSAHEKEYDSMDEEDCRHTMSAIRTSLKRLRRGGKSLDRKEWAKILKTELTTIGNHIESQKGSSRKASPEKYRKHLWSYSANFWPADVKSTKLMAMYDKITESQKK

| Structure (SMILES) | Percent Effect [1] | Percent Effect [2] | Percent Effect [3] | Percent Effect [4] | Percent Effect (Trypanosoma cruzi) | Percent Effect [5] | Percent Effect [6] | Percent Effect (Homo sapiens) | Percent Effect [7] | Percent Effect [8] | Percent Effect [9] |
| --- | --- | --- | --- | --- | --- | --- | --- | --- | --- | --- | --- |
| c1cc2nc(C3CCN(CC4CC4)CC3)nn2cc1N1CCCC1 | -0.605% | 11% | -111% | 9.79% | 0.595% | 0.399% | 11.4% | 7.29% | 13.5% | -1.24% | -6.62% |
| Cc1cc(C)c(CNC(=O)N(C)Cc2sccc2C)c(=O)[nH]1 | -4.14% | 18.4% | -5.42% | -3.09% | -3.46% | -2.88% | 2.62% | 9.33% | 4.43% | 11.1% | -4.59% |
| COc1cc(C(=O)Nc2nc(C)no2)ccc1C | -6.11% | 25.3% | -1.3% | -0.471% | 3.12% | -4.56% | 4.83% | 33.2% | 7.39% | 26.6% | -8.84% |
| NC(=O)c1cccc(CC2CCN(C(=O)CCCN3CCOCC3)C2)c1 (stereo not given) | -2.51% | -2.74% | 4.39% | -12.6% | -1.18% | -2.27% | -3.02% | 6.37% | 2.15% | 2.5% | -1.16% |
| CN1CCOC(CNCc2cccc(OCC(F)(F)F)c2)C1 (stereo not given) | -3.56% | 5.06% | -19.3% | 12.1% | -1.79% | 0.38% | -6.31% | 0.0497% | 4.43% | 1.27% | -2.57% |
| Cc1nc(CN2C(=O)CC[C@H]3[C@@H]2CCN3C(=O)c2ccsc2)cs1 | 2.29% | 10.8% | 2.71% | -8.13% | 4.2% | -1.59% | 28% | -19.9% | 5.41% | 15.4% | -0.758% |
| O=c1c2ccccc2nc2n1CCN(Cc1cccs1)CC2 | -2.59% | 20.3% | 9.44% | 0.538% | 1.98% | -4.41% | 17% | 23.7% | 5.38% | 14.3% | -12.4% |
| COc1ccnc(N2CCN(C(=O)Cc3ccc(C#N)cc3)CC2)n1 | -3.03% | 13% | -3.06% | 0.369% | 3.82% | 1.9% | 12.7% | 7.36% | 7.62% | 23.5% | -7.06% |
| O=C(NC1CCCC1)[C@@H]1CN(Cc2nccs2)C[C@H]2OCC[C@H]21 | -5.51% | 2.67% | -3.12% | -3.59% | -1.77% | 1.63% | -3.26% | 21.4% | 3.19% | -3.85% | 7.18% |
| CC(C)Cc1noc(CN2CCN(c3nccs3)CC2)n1 | -8.59% | 10.4% | 5.21% | 0.0825% | -5.99% | -2.13% | 6.25% | 33.3% | 0.971% | 7.32% | -3.68% |
| Cc1cnn(CC(C)NCc2nc(-c3ccco3)no2)c1 (stereo not given) | -7.61% | 12.5% | -18.7% | 40.6% | 7.09% | 9.27% | 14.9% | 4.8% | 3.16% | 12.8% | 10.7% |
| Cc1nc(COC[C@@H]2CC[C@H]3[C@H](CCN3c3ncccn3)O2)cs1 | -0.526% | 0% | -0.411% | 3.43% | -0.394% | 4.89% | 15.2% | 8.36% | 4.25% | 1.28% | 2.8% |
| COc1ccc(NC(=O)NC(C)c2nc[nH]n2)cc1 (stereo not given) | -1.78% | 8.11% | -0.122% | 9.35% | 3.03% | 19.6% | 17.9% | -13.4% | 0% | 11.1% | -3.04% |
| CCc1ccc(NS(=O)(=O)CC2=NC(=O)n3cccc3C2=O)cc1 | 1.25% | -17.3% | 11.5% | 5.52% | -0.786% | -7.57% | 6.1% | 0.554% | -8.47% | -12.8% | 3.49% |
| CCn1nccc1CNC(=O)C(C)n1cc2c(n1)c(C)nn2C (stereo not given) | -5.47% | 20% | -7.37% | 0.228% | 0.197% | -11.4% | 10.5% | 2.05% | 5.29% | 12.8% | -12.4% |
| COc1ccc(C2=C(C)C(N3CCc4ccccc43)=NS2(=O)=O)cc1 | -1.62% | 20.8% | -4.65% | -5.53% | 1.08% | 3.23% | 12.7% | 9.51% | -1.06% | 8.97% | -11.2% |
| CC(=O)N1C[C@H](NC(=O)c2cscn2)[C@@H]2OCCC[C@@H]21 | -1.76% | 10.8% | 2.39% | -9.14% | -5.38% | 7.33% | 23.2% | -9.35% | -1.08% | 10.3% | -0.517% |
| Cn1cc2c(n1)C(COCC1CC1)CN(Cc1ccccn1)C2 (stereo not given) | -6.24% | -2.7% | 0.433% | -2.97% | 4.2% | -0.319% | 9.22% | 9.46% | 6.49% | 10.3% | 4.91% |
| CC(CNC(=O)Nc1ccc(N(C)C)nc1)Cn1cccn1 (stereo not given) | -4.28% | 4.17% | -13.8% | -3.22% | -3.21% | 3.09% | 13.7% | -15.8% | -3.16% | 2.56% | -3.32% |
| CCc1nnc2n1CCN(CC(=O)Nc1sccc1C#N)C2 | -4.04% | 10.5% | -7.74% | -3.22% | -8.68% | 5.4% | 12.6% | -5.63% | 5.42% | 6.17% | -3.17% |
